# ATXN viability = reduces viability in counter-screen for ATXN expression inhibitors; AID 651635; S2 cells (HEK-293 line with an ATXN2-luciferase reporter) viability, CellTiter-Fluor protease fluorescence, 24 h; Potency, µM (highest dose often 56.7 µM), hits mostly cytotoxic; 0.49% of 400,000 active; further: potency means the concentration at half of the fitted maximal effect; nearly all actives have a fitted effect of over 40% in size
# ATXN2 expr inh = reduces ATXN2 reporter expression in HEK-293 cells. HEK-293 ATXN2-luciferase reporter, luminescence, 24 h. Potency, µM (doses to about 57 µM), without a hit: top-dose activity change, negative = inhibition, usual class: inhibitors. 0.72% of 360,000 active. AID 1745845; further: potency means the concentration at half of the fitted maximal effect; on the % scale 0 is the no-effect control and ±100 the full control effect; nearly all actives have a fitted effect of over 55% in size
#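 ATXN2-luciferase reporter cells (luciferase flanked by upstream and downstream ATXN2 gene portions) were treated 24 h at 37 °C with compounds at up to 57 uM. SteadyGlo luminescence gave expression; GF-AFC fluorescence gave viability.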
# TGFb SMAD3 inh = TGF-b pathway inhibition. HepG2 CAGA-GFP TGF-b/SMAD3 reporter, GFP fluorescence, 18 h; TGF-beta stimulated, 500 pg/mL final. Potency, µM (series often up to 46.1 µM), without a hit: at the highest dose activity, negative = inhibition, actives largely listed as inhibitors. 1.2% of 410,000 active. AID 588855; further: potency means the concentration at half of the fitted maximal effect; on the % scale 0 is the no-effect control and ±100 the full control effect; nearly all actives have a fitted effect of over 65% in size
#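 GFP signal (ex488/em500-530) from TGF-beta-stimulated HEPG2 CAGA-GFP cells, 500 pg/mL final, 18 h at 37 degrees C in DMEM plus 1% FBS, normalized to unstimulated and DMSO-stimulated controls.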
# IL-1B inflam inh = blocks inflammasome-driven IL-1 beta release | activity change, % at 57.5 µM | 4.7% of 360,000 active | THP-1 LPS/ATP IL-1B secretion, AlphaLISA, 16 h; hits give low values; in the data active means activity change below about -50%; inconclusive means mostly about -30% to -49%; further: on the % scale 0 is the no-effect control and ±100 the full control effect
#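 THP-1 cells pretreated 1 hr with compounds (up to 57.5 uM final), then stimulated with LPS (250 ng/mL final) plus ATP (1.25 mM final); secreted IL-1B measured by AlphaLISA after 16 hr, decreased signal indicating inhibition.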
# HepG2 tox-1 = kills HepG2 cells in TGF-b inhibitor counter-screen. HepG2 CAGA-GFP viability, ATP luminescence, 18 h. Potency, µM (series often up to 46.1 µM), for inactives: at the highest dose activity change, negative = cytotoxicity, most hits filed as cytotoxic. 0.76% of 410,000 active. AID 588856; further: potency means the concentration at half of the fitted maximal effect
#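 CellTiter-Glo luminescence gave cytotoxicity after 18 hours at 37 degrees C. The cells were HepG2 CAGA-GFP in 1% FBS DMEM, stimulated with 500 pg/mL TGF-beta after compound addition. %Activity was normalised to no-cell wells (complete cell-killing) and DMSO (no toxicity), and curves were fitted and classified.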
# TGFb CAGA inh = TGF-b pathway inhibition, cherry-pick retest; shares compounds with TGFb SMAD3 inh; HepG2 CAGA-GFP TGF-b reporter, GFP fluorescence, 18 h; cells stimulated with TGF-beta, 500 pg/mL; Potency, µM (top dose mostly 46.1 µM), without a hit: top-dose activity, negative = inhibition, usual class: inhibitors; 63% of 1,600 active; further: potency means the concentration at half of the fitted maximal effect; on the % scale 0 is the no-effect control and ±100 the full control effect; nearly all actives have a fitted effect of over 65% in size
# HepG2 tox-2 = toxic to HepG2 cells in TGF-b counterscreen; Potency, µM (top dose mostly 46.1 µM), for the others: at the highest dose activity, negative = cytotoxicity, hits mostly inhibitors; HepG2 CAGA-GFP viability, ATP luminescence, 18 h; cells stimulated with TGF-beta, 500 pg/mL; shares compounds with TGFb SMAD3 inh; 27% of 1,600 active; further: potency means the concentration at half of the fitted maximal effect; on the % scale 0 is the no-effect control and ±100 the full control effect; nearly all actives have a fitted effect of over 70% in size
# TGFb CCL64 inh = TGF-b inhibition, CCL64 orthogonal assay | 41% of 1,600 active | AID 720536 | Potency, µM (titrated, usually from 46.1 µM), for the others: at the top dose activity, negative = inhibition, most hits filed as inhibitors | CCL64 CAGA-GFP reporter, TGF-b stimulated, GFP fluorescence, 18 h | shares compounds with TGFb SMAD3 inh; further: potency means the concentration at half of the fitted maximal effect; nearly all actives have a fitted effect of over 65% in size
# COP TGFb inh = blocks TGF-b signaling in HepG2 COP reporter; 3% of 1,600 active; shares compounds with TGFb SMAD3 inh; AID 720537; Potency, µM (series often up to 46.1 µM), for the others: top-dose activity, negative = inhibition, hits mostly inhibitors; HepG2 COP-GFP TGF-b reporter, GFP fluorescence, 18 h; cells stimulated by added recombinant TGF-beta; further: potency means the concentration at half of the fitted maximal effect; nearly all actives have a fitted effect of over 70% in size
# * hit, by the source's call; i = inactive; ? = inconclusive; . = no result shown; [ ] = another dose, or the depositor's remark. Hits are enriched below; roughly 5.7% of the tested compounds scored in any of these assays. Unless noted, the call rests on the fitted dose curve; in most records, active means well fitted curve in the direction sought with a large enough effect; inconclusive means small, poorly fitted or top-dose-only effect, or another doubt; inactive means no such curve, though single readings can be large; an effect the other way counts as inactive or inconclusive.
SMILES,ATXN viability,ATXN2 expr inh,TGFb SMAD3 inh,IL-1B inflam inh,HepG2 tox-1,TGFb CAGA inh,HepG2 tox-2,TGFb CCL64 inh,COP TGFb inh
CCc1nc2ccc(C(=O)NCc3cccs3)cn2c1N(CC)Cc1cccc(Br)c1,?,?,11µM*,-54*,-27%,18µM*,?,?,53%
CCOc1ccc(N(CC(=O)N/N=C/c2cc([N+](=O)[O-])ccc2Cl)S(C)(=O)=O)cc1,i,-15%,7.9µM*,-11,0%,15µM*,-3%,?,16%
O=C(Nc1c(Cl)ccc2nsnc12)c1ccc([N+](=O)[O-])o1,i,-12%,10µM*,-98*,13µM*,8.2µM*,?,?,?
COc1ccccc1N1CCN(C(=O)C2CCN(S(=O)(=O)c3ccc4c(c3)CC(C)N4C(C)=O)CC2)CC1 (centres undefined),i,-7%,-1%,22,-4%,.,.,.,.
O=C1NC(Cc2ccccc2)c2nc3cc(F)c(F)cc3c(=O)n2-c2cc3ccccc3cc21 (centres undefined),?,-32%,-2%,-5,-21%,.,.,.,.
Cc1nn(C)c(C)c1NC(=O)CSc1nc(C2CC2)nc2c1cnn2-c1ccccc1,i,-20%,-4%,41,-9%,.,.,.,.
Cc1ccc(N2CCN(C(=O)c3cn(C)c4ccc(S(=O)(=O)N5CCCC5)cc4c3=O)CC2C)cc1 (centres undefined),.,.,-3%,.,6%,.,.,.,.
O=C(CC(Nc1ccccc1)C(=O)O)c1ccccc1 (centres undefined),i,124%,-5%,11,-3%,.,.,.,.
CCOC(=O)c1cnc2ccc(OCC)cc2c1N1CCN(c2ccccc2)CC1,i,-17%,?,-17,-25%,.,.,.,.
COc1cc(C2Oc3ccccc3C=C2[N+](=O)[O-])cc(OC)c1OC (centres undefined),16µM*,.,3.2µM*,-104*,5.6µM*,21µM*,18µM*,4.1µM*,?
Cc1cc(Cl)n2c(nc3ccccc32)c1C#N,.,?,1.8µM*,-100*,-101%,1.2µM*,5.2µM*,1.5µM*,26µM*
O=C(O)c1ccccc1-c1ccccc1C(=O)Nc1ccc(F)cc1,i,5%,2%,-13,-5%,.,.,.,.
OC[C@@H]1CN(Cc2ccc(-c3ccccc3)cc2)C[C@H](n2cnc3c(Nc4ccccc4)ncnc32)O1,i,?,10µM*,?,-23%,8.2µM*,?,?,26%
O=C1Cc2cc(Cl)ccc2N1,i,0%,.,.,.,.,.,.,.
C=C(C(=O)c1ccccc1)C(C)CC(=O)c1ccccc1 (centres undefined),.,?,13µM*,-106*,-3%,4.6µM*,15µM*,15µM*,-43%
COCCN1CCN(C(=O)c2cnn(-c3nccc(-c4ccccc4F)n3)c2-c2ccco2)CC1,i,.,.,.,.,.,.,.,.
CCOC(=O)C1(CC)CC(CSc2nc3ccccc3[nH]2)OC1=O (centres undefined),i,13%,24%,14,10%,.,.,.,.
Cc1nc(-c2c(C(F)(F)F)noc2-c2ccc(O)cc2O)cs1,i,?,-12%,0,-19%,.,.,.,.
CCSc1nnc(-c2c[nH]c3ccccc23)o1,?,69%,7%,-12,4%,.,.,.,.
O[C@@H]1[C@@H](O)C=C2CCN3Cc4cc5c(cc4[C@H]1C23)OCO5 (some centres undefined),?,3.5µM*,3.5µM*,-6,2%,0.92µM*,?,1.3µM*,22%
O=c1c2ccccc2nc(/C=C/c2ccc([N+](=O)[O-])o2)n1CCCO,.,4.5µM*,5.6µM*,-111*,3.2µM*,3.3µM*,6.5µM*,5.8µM*,?
O=C(COc1ccc(Cl)cc1Cl)NNC(=S)NC(=O)c1ccco1,i,-29%,?,.,16%,.,.,.,.
COc1ccc(-n2c(COc3cccc4ccccc34)nnc2SCC#N)cc1,i,-13%,?,-21,0%,.,.,.,.
CCOC(=O)C1CCC(CN(Cc2c(Cl)cccc2Cl)S(=O)(=O)c2ccc(Cl)cc2)CC1 (centres undefined),.,.,0%,.,-2%,.,.,.,.
COc1ccccc1N1CCN(C(=O)NCc2ccc(Cl)cc2)CC1,i,-8%,0%,-22,-12%,.,.,.,.
C=CCNC(=S)N/N=C(\C)c1ccc(OC)cc1,i,-25%,0%,-5,-9%,.,.,.,.
NC(c1csc(NC(=O)Nc2cccc(Cl)c2)n1)c1ccccc1Cl (centres undefined),?,?,10µM*,-107*,-89%,18µM*,?,?,73%
CCOc1ccc(/C=C2\SC(=S)N(CCC(=O)Nc3ccc(C(=O)O)cc3)C2=O)cc1,?,1%,-3%,-15,-25%,.,.,.,.
COc1cccc(C2c3cc4c(cc3OC(NNC(N)=O)C2C)OCO4)c1O (centres undefined),?,10%,10µM*,33,3%,8.2µM*,-19%,?,-15%
